For six sequences, PBM binding z-score results are on record in the supplement of paper PMC6555819.

Common to all, as to assay: PBM binding z-score (relative to random genomic background probes); higher = stronger binding; sequences stand for … in GC…GCGATTGACAGCGTAGAATGAAGG
Test [1] deals with FXR:RXRa (NR concentration 270 nM, RXRa partner concentration 90 nM). The essentials:
(§1)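 Binding buffer was PBS pH 7.4 with 2% milk, 0.02% Triton X-100, 1 mM DTT, 0.2 mg/mL BSA and 0.4 mg/ml salmon testes DNA. In it, ligand-free nuclear receptor dimers were incubated 1 h on custom Agilent 4×180K protein-binding microarrays carrying double-stranded probes. Antibodies against each partner (one per run) detected binding, and z-scores were calculated against random background probes after regression normalization of scanned fluorescence.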

For test [2], the system named is LXRa:RXRa (NR concentration 270 nM, RXRa partner concentration 90 nM). The essentials:
as §1

Test [3] concerns LXRa homodimer (NR concentration 270 nM). The gist of the method:
as §1

Test [4] deals with LXRb:RXRa (NR concentration 270 nM, RXRa partner concentration 90 nM). The essentials:
as §1

Test [5] deals with LXRb homodimer (NR concentration 270 nM). The gist of the method: as §1
For test [6], the system named is PPARa:RXRa (NR concentration 270 nM, RXRa partner concentration 90 nM). The gist of the method: as §1
In test [7] the test system is PPARg:RXRa (NR concentration 180 nM, RXRa partner concentration 90 nM). The gist of the method: as §1
The test system of test [8] is PPARg:RXRa 270nM:90nM, anti-RXR (NR concentration 270 nM, RXRa partner concentration 90 nM). The essentials:
as §1

In test [9] the test system is PPARg:RXRa 30nM:10nM, anti-RXR (NR concentration 30 nM, RXRa partner concentration 10 nM). The gist of the method:
as §1

Test [10] deals with PPARg:RXRa 90nM:30nM, anti-RXR (NR concentration 90 nM, RXRa partner concentration 30 nM). The gist of the method: as §1
Test [11] has as its system PPARg:RXRa DBDmut IVT, anti-RXR (DBD mutation: RXRa K156A/R161A, NR concentration 270 nM, RXRa partner concentration 90 nM). The gist of the method: as §1
For test [12], the system named is PPARg:RXRa IVT, anti-PPARg (NR concentration 270 nM, RXRa partner concentration 90 nM). The essentials:
as §1

Test [13] has as its system PPARg DBDmut:RXRa IVT, anti-PPARg (DBD mutation: PPARg1 K132A/R137A, NR concentration 270 nM, RXRa partner concentration 90 nM). The essentials: as §1
The subject of test [14] is PPARg DBDmut IVT, anti-PPARg (DBD mutation: PPARg1 K132A/R137A, NR concentration 270 nM). The gist of the method: as §1
Test [15] has as its system PPARg homodimer (NR concentration 180 nM). The gist of the method: as §1
Test [16] deals with PXR:RXRa (NR concentration 270 nM, RXRa partner concentration 90 nM). The gist of the method:
as §1

For test [17], the system named is PXR homodimer (NR concentration 270 nM). The essentials: as §1
The subject of test [18] is RARa:RXR (NR concentration 270 nM, RXRa partner concentration 90 nM). The gist of the method:
as §1

The subject of test [19] is RARa homodimer (NR concentration 270 nM). The gist of the method:
as §1

The test system of test [20] is RARb:RXRa (NR concentration 270 nM, RXRa partner concentration 90 nM). The gist of the method: as §1

As for ACAGACAGGTGATGAAGGTAACTCGGGCTATCAT, the PBM binding z-score is -0.17 in [1]; 0.107 in test [2]; -0.351 in test [3]; -0.291 in test [4]; -0.168 in test [5]; 0.0611 in test [6]. Moreover, the PBM binding z-score is 0.471 in [7]; -0.0859 in test [8]; -0.0607 in [9]; -0.242 in [10]; 0.382 in [11]; 0.0218 in test [12]. The PBM binding z-score in test [13] was -0.282; in [14], -0.148; in test [15], 0.503; in test [16], -0.0935; in [17], 0.344; in test [18], 0.209. In addition, the PBM binding z-score in test [19] was found to be 0.291; in [20], 0.263.
Regarding GTACCAAGCTGAATAGGTCGTTGATGAGTAGGCG, the PBM binding z-score in test [1] was -0.533; in [2], -0.288; in [3], -0.35; in [4], -0.237; in [5], -1.03; in test [6] it was 0.192. Moreover, the PBM binding z-score is 0.271 in test [7]; 0.0324 in test [8]; -0.305 in test [9]; -0.334 in test [10]; -0.646 in test [11]; -0.114 in test [12]. Further, the PBM binding z-score is -1.16 in [13]; -0.822 in test [14]; -1.1 in test [15]; -0.255 in test [16]; -0.471 in [17]; 0.235 in test [18]. Moreover, the PBM binding z-score is -0.336 in [19] and 0.0822 in test [20].
Take ATCGAAAGGTCGACGAGGTGAGTATTCACCGTTT: the PBM binding z-score in test [1] was 4.22; in [2], 3.41; in test [3], -0.275; in test [4] it was 2.63; in test [5], 0.0468; in [6], 4.26. Besides, the PBM binding z-score in test [7] turned out to be 2.45; in [8] it was 2.99; in test [9] it was 1.55; in [10] it was 1.94; in [11] it was 0.554; in [12] it was 2.07. For the same sequence, the PBM binding z-score in test [13] came out at 1.07; in [14] it was 0.398; in [15], 0.854; in [16], 2.94; in [17], 0.386; in test [18], 3.29. The PBM binding z-score in test [19] is -0.0728; in test [20] it was 3.91.
For the sequence ACTAGCTGGCCAAGGGTCACTCAAGATTAGTCCG, the PBM binding z-score in test [1] is 2.23; in test [2], 2.82; in [3], 0.129; in [4], 2.53; in test [5], -0.388; in test [6], 3.71. For the same sequence, the PBM binding z-score is 4.25 in test [7]; 5.31 in test [8]; 3.16 in test [9]; 5.05 in test [10]; -0.256 in [11]; 1.86 in test [12]. Further, the PBM binding z-score in test [13] was -0.605; in test [14] it was -0.878; in [15], 1.67; in test [16], 2.92; in test [17], -0.559; in test [18], 3.54. The PBM binding z-score in test [19] is -0.213; in test [20], 3.34.
As to CGTCAAAGTTCAACTAGGGTAACGTAAAGCACGC, the PBM binding z-score in test [1] was 7.53; in [2], 6.47; in test [3] it was 4.77; in test [4] it was 4.43; in test [5], 2.39; in test [6] it was 5.32. Besides, the PBM binding z-score in [7] is 5.78; in [8] it was 5.97; in test [9], 2.98; in test [10] it was 5.07; in test [11], 1.68; in test [12], 3.83. Moreover, the PBM binding z-score in [13] is 0.643; in [14] it was 0.081; in test [15] it was 3.72; in test [16], 5.46; in test [17], 6.56; in test [18], 4.56. The PBM binding z-score in test [19] worked out at 1.44; in [20] it was 5.37.
For the sequence AGAATGAGGTAAAGATCAGGGAAACAGAATACAT, the PBM binding z-score is 0.438 in [1]; 0.311 in test [2]; -0.176 in test [3]; 0.517 in test [4]; -0.108 in test [5]; 0.991 in test [6]. Moreover, the PBM binding z-score was 2 in test [7]; 2.05 in test [8]; 0.928 in test [9]; 1.67 in [10]; 1.72 in [11]; 1.73 in [12]. Also, the PBM binding z-score was found to be 1.8 in test [13]; 0.935 in test [14]; 0.296 in test [15]; 0.125 in test [16]; 0.151 in test [17]; 0.265 in test [18]. Moreover, the PBM binding z-score in test [19] is 0.446; in test [20], 0.258.
